# Experimental data: PubChem BioAssay
# Calls of active or inactive are those of the source. Unless noted, no rule for the calls is given here.
# How the values were obtained:
# [1] = resazurin metabolic signal in HepG2 cells – cell-based, resazurin fluorescence, 24 h, PK04 Diversity Set, profiling panel (AID 1172); conditions: HepG2 viability, higher = more signal
# [2] = budding yeast growth changes without added modifier – OD600, strain BY4716, 24 h, basal condition, primary screen (AID 1173); conditions: S. cerevisiae BY4716 growth, OD600, 24 h; higher = more signal, called active from +8 up or from −8 down
# [3] = viability profiling in MM1S myeloma cells – cell-based, resazurin fluorescence, basal, 24 h, PK04 Diversity Set, profiling panel (AID 1174); conditions: higher = more signal, called active from +8 up or from −8 down;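 also: MM1S multiple myeloma cell line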
# [4] = molecular target: Dihydroorotate dehydrogenase (quinone), mitochondrial (Plasmodium falciparum (isolate 3D7)) (UniProt Q08210); test: inhibition of P. falciparum DHODH – biochemical, C-terminal His tag, absorbance 600 nm, primary screen (AID 1175); conditions: PfDHODH enzyme, DCIP absorbance 600 nm; higher = more signal, called active from +8 up or from −8 down;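 also: recombinant parasite enzyme with a five histidine tag at its C terminus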
# [5] = inhibition of PAO1 biofilm formation – strain PAO1, LB-PBS medium, absorbance 600 nm, primary screen (AID 1176); conditions: P. aeruginosa PAO1 growth/biofilm, A600, 12 h; higher = more signal
# [6] = growth modulation of vineyard yeast isolate – strain RM11-1a, OD600, basal, 24 h, primary screen (AID 1177);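 also: cultures grown under basal conditions with no added stressor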; conditions: S. cerevisiae RM11-1a growth, OD600, 24 h; higher = more signal, called active from +8 up or from −8 down
# [7] = growth of efflux-deficient E. coli DRC39 – strain DRC39, OD650, 24 h, E. coli filamentation inducers, primary screen (AID 1178);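 also: growth measured as culture turbidity by optical density at 650 nm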; conditions: E. coli DRC39 acrAB, higher = more signal, called active from +8 up or from −8 down
# [8] = growth of efflux-deficient E. coli DRC39 – strain DRC39, OD650, 48 h, E. coli filamentation inducers, primary screen (AID 1179);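 also: screen aims at cell division blockers that make cells filament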; conditions: E. coli DRC39 delta-acrAB growth, higher = more signal, called active from +8 up or from −8 down
# [9] = viability profiling in RPMI8226 myeloma cells – cell-based, resazurin fluorescence, basal, 24 h, PK04 Diversity Set, profiling panel (AID 1180); conditions: higher = more signal;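 also: RPMI8826 multiple myeloma cell line at 5000 cells per well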
# [10] = molecular target: E3 ubiquitin-protein ligase XIAP (Homo sapiens) (UniProt P98170); test: small molecules binding XIAP protein – biophysical, small-molecule microarray, fluorescence 635 nm, primary screen (AID 1181); conditions: higher = more signal;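 also: score merges 667 nm emission and signal to noise over triplicate slides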
# [11] = test system: XIP peptide (Xip251-270) binding; test: XIP fragment 251-270 binding compounds – biochemical, small-molecule microarray, fluorescence 635/667 nm, 0.1 µg/mL protein, primary screen (AID 1182); conditions: fluorescent protein binding, 635 nm, higher = more signal, called active from +8 up or from −8 down
# XIP peptide (Xip251-270) = test: compounds binding XIP fragment 251-270 – biochemical, small-molecule microarray, fluorescence 635/667 nm, 0.5 µg/mL protein, primary screen (AID 1183); conditions: fluorescence 635 nm, higher = more signal
# [12] = blood-stage malaria parasite viability loss – strain 3D7, DAPI fluorescence, 100 nL, primary screen (AID 1184);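 also: parasites grown inside human red blood cells in medium with human serum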; conditions: P. falciparum 3D7 growth, 3 d, higher = more signal
# [13] = molecular target: Homeobox protein Hox-A13 (Mus musculus) (UniProt Q62424); test: disruptors of Hoxa13 oligonucleotide interaction – biochemical, fluorescence polarization, labeled oligonucleotide, primary screen (AID 1185); conditions: Hoxa13:DNA binding, 15 min, higher = more signal, called active from +8 up or from −8 down
# [14] = blockers of DNA damage checkpoint Chk1 activation – imaging, HeLa, hydroxyurea, phospho-Chk1 antibody, percent positive cells, primary screen (AID 1186); conditions: hydroxyurea-induced phospho-Chk1 immunofluorescence imaging, higher = more signal
# [15] = blockers of DNA damage checkpoint Chk1 activation – imaging, HeLa, hydroxyurea, phospho-Chk1 nuclear intensity, primary screen (AID 1187); conditions: hydroxyurea-induced phospho-Chk1 immunofluorescence imaging, higher = more signal
# Sequence of Dihydroorotate dehydrogenase (quinone), mitochondrial (Plasmodium falciparum (isolate 3D7)) (Q08210 whole entry, looked up): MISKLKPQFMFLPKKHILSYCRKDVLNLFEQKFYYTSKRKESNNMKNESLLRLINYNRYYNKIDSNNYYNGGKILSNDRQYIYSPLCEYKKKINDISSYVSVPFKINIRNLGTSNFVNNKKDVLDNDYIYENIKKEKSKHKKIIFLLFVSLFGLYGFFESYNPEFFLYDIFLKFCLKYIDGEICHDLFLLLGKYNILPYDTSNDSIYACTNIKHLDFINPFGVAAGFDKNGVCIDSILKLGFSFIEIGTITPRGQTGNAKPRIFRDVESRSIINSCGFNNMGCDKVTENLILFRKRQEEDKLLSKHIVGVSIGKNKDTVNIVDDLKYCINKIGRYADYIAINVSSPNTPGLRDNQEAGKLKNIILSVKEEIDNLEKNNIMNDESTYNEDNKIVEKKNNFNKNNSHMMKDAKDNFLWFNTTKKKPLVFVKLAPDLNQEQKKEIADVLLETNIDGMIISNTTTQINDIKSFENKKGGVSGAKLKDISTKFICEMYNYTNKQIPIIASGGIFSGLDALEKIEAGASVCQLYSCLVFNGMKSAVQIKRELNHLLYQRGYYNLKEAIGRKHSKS
# Sequence of Homeobox protein Hox-A13 (Mus musculus) (Q62424 whole entry, looked up): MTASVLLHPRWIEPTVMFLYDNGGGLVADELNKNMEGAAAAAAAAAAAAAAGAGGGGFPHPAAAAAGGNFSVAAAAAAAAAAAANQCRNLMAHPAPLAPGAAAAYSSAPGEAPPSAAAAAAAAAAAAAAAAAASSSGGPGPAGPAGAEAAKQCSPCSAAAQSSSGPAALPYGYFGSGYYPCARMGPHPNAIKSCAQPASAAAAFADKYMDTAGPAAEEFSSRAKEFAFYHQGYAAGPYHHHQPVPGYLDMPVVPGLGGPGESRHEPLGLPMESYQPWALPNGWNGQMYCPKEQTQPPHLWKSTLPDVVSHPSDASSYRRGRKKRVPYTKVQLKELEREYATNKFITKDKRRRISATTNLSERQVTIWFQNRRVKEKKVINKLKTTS
# Sequence of E3 ubiquitin-protein ligase XIAP (Homo sapiens) (P98170 whole entry, looked up, the tested form may be a part): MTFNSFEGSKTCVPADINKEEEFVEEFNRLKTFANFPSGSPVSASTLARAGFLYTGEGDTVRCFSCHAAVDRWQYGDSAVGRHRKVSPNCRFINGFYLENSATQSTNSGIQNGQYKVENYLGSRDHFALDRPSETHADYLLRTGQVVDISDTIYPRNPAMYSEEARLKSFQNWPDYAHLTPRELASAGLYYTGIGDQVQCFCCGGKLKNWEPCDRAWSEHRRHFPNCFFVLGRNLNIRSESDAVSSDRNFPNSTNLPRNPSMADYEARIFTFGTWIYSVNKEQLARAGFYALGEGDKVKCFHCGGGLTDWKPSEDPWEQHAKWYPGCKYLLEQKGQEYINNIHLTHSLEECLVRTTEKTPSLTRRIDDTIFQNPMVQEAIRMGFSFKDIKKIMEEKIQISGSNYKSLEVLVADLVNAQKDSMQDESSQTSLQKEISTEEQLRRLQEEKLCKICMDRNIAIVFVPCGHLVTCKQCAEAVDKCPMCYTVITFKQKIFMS
Compound,z-score [1],z-score [2],z-score [3],composite z-score [4],z-score [5],z-score [6],z-score [7],z-score [8],z-score [9],composite z-score [10],composite z-score [11],composite z-score (XIP peptide (Xip251-270)),z-score [12],z-score [13],z-score [14],z-score [15]
CN(C)C(=O)[C@@]1(CCC(=O)OC(C)(C)C)N=C(c2ccc(OCCCO)cc2)O[C@H]1c1ccccc1N=[N+]=[N-],0.506,0.314 (inactive),-1.36 (inactive),0.645 (inactive),1.35 (inactive),1.98 (inactive),0.306 (inactive),-0.264 (inactive),-0.839,0.0428,1.55 (inactive),0.825,-2.36,-5.33 (inactive),-0.146 (inactive),-0.222 (inactive)
C[C@H]1NC(=O)C([C@@H](C)OCc2ccccc2)NC(=O)[C@@]23C(=O)N[C@@H](Cc4ccccc4)C2[C@H](C)[C@@]2(C)O[C@H]2C3/C=C/CC/C=C/CNC1=O (some centres undefined),-1.3,-0.782 (inactive),0.737 (inactive),0.855 (inactive),-0.766 (inactive),0.604 (inactive),1.36 (inactive),0.336 (inactive),0.189,0.13,0.249 (inactive),-0.764,-2.74,-6.35 (inactive),-0.295 (inactive),0.3 (inactive)
COc1ccccc1CN1C(=O)c2ccccc2[C@](Cc2ccccc2I)(C(=O)NCCN2CCOCC2)[C@@H]1c1ccc(CO)cc1,-2.07,-0.261 (inactive),-0.914 (inactive),-1.1 (inactive),0.817 (inactive),-0.897 (inactive),0.533 (inactive),0.908 (inactive),-1.66,-0.108,-0.0028 (inactive),0.755,-2.26,-4.74 (inactive),-0.252 (inactive),0.0168 (inactive)
COC(=O)[C@]1(Cc2ccccc2CN=[N+]=[N-])N=C(c2ccc(OCCCO)cc2)O[C@@H]1c1ccccc1,-2.08,1.42 (inactive),-4.5 (inactive),2.51 (inactive),0.948 (inactive),3.06 (inactive),0.286 (inactive),-0.865 (inactive),-5.26,-0.184,0.0835 (inactive),0.534,-2.17,-4.62 (inactive),-0.346 (inactive),-0.91 (inactive)
C[C@@H]1ON(c2ccccc2)[C@H](c2ccccc2)[C@H]1C(=O)N1C(=O)OC[C@H]1Cc1ccccc1,1.07,0.534 (inactive),0.962 (inactive),-0.255 (inactive),0.0238 (inactive),1.39 (inactive),0.884 (inactive),0.934 (inactive),0.852,-0.1,0.0959 (inactive),0.351,-1.96,-1.4 (inactive),-0.673 (inactive),-0.308 (inactive)
Cc1ccc(C(C)CC(O)C2C=CC3C(=O)N(Cc4ccccc4)C(=O)C3N2n2cnnc2)o1 (centres undefined),-1.13,-9.36 (active),-0.817 (inactive),-0.101 (inactive),0.368 (inactive),-1.4 (inactive),-1.46 (inactive),-1.22 (inactive),-0.841,0.263,0.831 (inactive),0.731,-0.981,-2.57 (inactive),0.0591 (inactive),-0.208 (inactive)
O=C(O)[C@]1(CCS(=O)(=O)c2ccccc2)N=C(c2ccc(OCCCO)cc2)O[C@@H]1c1ccccc1,0.93,-0.334 (inactive),0.716 (inactive),-0.295 (inactive),-1.3 (inactive),-0.707 (inactive),1.92 (inactive),0.815 (inactive),0.314,-0.0988,0.744 (inactive),-0.374,-0.212,-4.32 (inactive),-0.178 (inactive),0.06 (inactive)
CC(C)C[C@H]1NC(=O)[C@H](C)NC(=O)[C@@]23C(=O)N[C@@H](Cc4ccccc4)C2[C@H](C)[C@@]2(C)O[C@H]2C3/C=C/C/C=C\CNC1=O (some centres undefined),-0.594,-0.49 (inactive),0.0114 (inactive),-0.401 (inactive),0.413 (inactive),-0.837 (inactive),-0.599 (inactive),-0.555 (inactive),0.154,0.0822,1.2 (inactive),0.685,0.96,-6.14 (inactive),-0.454 (inactive),-0.576 (inactive)
COc1cc2c(cc1OC)CN(C(=O)[C@@H]1[C@H]3C(=O)O[C@H](c4ccccc4)[C@H](c4ccccc4)N3[C@H](c3ccc(OCCO)cc3)[C@@]13C(=O)Nc1ccc(C#CCCO)cc13)CC2,-0.0794,0.66 (inactive),0.113 (inactive),1.66 (inactive),2.75 (inactive),1.45 (inactive),0.592 (inactive),-0.13 (inactive),0.768,-0.113,1.17 (inactive),0.75,-2.12,3.49 (inactive),0.0699 (inactive),0.595 (inactive)
